# Assays:
# Assay in all cases: DAPPL (digital affinity profiling via proximity ligation, sequencing); 10 mM Tris-HCl pH 7.5, 50 mM NaCl, 1 mM DTT, 4% glycerol, room temperature, 30 min; GST-TFs on glutathione beads, 16-mer random dsDNA library, 0.1% formaldehyde crosslink after washing; high values mean tight binding
# [1] = target: T1, FLI1 (Homo sapiens, UniProt Q01543 1-452); details: protein: recombinant; tags: N-terminal GST; dsDNA, one strand shown
# T1 sequence: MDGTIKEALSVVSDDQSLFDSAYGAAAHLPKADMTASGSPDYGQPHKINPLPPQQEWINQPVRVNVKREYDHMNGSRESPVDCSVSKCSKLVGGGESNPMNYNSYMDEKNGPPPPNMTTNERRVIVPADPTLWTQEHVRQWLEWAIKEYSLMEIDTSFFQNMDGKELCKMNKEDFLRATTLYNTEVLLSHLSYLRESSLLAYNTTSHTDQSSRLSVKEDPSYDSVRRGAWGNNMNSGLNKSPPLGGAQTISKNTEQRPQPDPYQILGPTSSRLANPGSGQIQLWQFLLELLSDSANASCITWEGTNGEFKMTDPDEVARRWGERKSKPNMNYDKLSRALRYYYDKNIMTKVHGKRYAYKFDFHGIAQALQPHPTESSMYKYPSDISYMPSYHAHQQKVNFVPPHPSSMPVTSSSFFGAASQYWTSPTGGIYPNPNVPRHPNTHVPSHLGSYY
# How it was run: (§1)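 Binding signal is defined as a hexamer's read frequency for one factor over its frequency for the tag-only sample. To obtain reads, GST-fused human transcription factors were expressed in yeast, captured on glutathione beads, barcoded with DNA and pooled with that sample. Pools met 200 nmole of a 16-mer random double-stranded DNA library in Tris/NaCl/DTT/glycerol buffer for 30 min at room temperature before washing, 0.1% formaldehyde crosslinking, proximity ligation (BsaI/T4 ligase, 1 h, 37 °C), PCR and Illumina NextSeq500 sequencing.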
# [2] = target: T2, ELK1 (Homo sapiens, UniProt P19419 1-428); details: protein: recombinant; tags: N-terminal GST; dsDNA, one strand shown
# T2 sequence: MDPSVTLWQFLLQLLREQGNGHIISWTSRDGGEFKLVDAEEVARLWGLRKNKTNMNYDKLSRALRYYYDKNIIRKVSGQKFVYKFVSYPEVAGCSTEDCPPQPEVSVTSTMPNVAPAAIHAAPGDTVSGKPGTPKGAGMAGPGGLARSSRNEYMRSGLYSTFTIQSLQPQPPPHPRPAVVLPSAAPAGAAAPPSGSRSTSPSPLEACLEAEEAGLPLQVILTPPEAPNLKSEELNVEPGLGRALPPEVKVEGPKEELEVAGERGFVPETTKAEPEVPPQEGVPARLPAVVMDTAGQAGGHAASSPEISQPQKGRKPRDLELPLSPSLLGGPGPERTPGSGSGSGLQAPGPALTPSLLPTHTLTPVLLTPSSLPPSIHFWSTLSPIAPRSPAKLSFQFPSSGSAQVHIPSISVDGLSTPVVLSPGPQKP
# How it was run: as §1
# [3] = target: T3, GABPA (Homo sapiens, UniProt Q06546 1-454); details: protein: recombinant; tags: N-terminal GST; dsDNA, one strand shown
# T3 sequence: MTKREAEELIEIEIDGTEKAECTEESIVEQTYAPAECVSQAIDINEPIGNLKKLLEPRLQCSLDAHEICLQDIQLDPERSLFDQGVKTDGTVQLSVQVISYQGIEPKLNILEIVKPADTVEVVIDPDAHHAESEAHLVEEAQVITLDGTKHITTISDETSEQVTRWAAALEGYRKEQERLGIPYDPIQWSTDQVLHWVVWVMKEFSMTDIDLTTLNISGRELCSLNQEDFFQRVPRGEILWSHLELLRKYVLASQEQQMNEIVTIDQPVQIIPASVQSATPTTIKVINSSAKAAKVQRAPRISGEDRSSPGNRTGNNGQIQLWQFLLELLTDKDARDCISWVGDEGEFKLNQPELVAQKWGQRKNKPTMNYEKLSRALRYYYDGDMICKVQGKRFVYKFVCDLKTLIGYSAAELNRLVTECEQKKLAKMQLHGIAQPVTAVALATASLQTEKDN
# How it was run: as §1
# [4] = target: T4, ERG (Homo sapiens, UniProt P11308 1-479); details: protein: recombinant; tags: N-terminal GST; dsDNA, one strand shown
# T4 sequence: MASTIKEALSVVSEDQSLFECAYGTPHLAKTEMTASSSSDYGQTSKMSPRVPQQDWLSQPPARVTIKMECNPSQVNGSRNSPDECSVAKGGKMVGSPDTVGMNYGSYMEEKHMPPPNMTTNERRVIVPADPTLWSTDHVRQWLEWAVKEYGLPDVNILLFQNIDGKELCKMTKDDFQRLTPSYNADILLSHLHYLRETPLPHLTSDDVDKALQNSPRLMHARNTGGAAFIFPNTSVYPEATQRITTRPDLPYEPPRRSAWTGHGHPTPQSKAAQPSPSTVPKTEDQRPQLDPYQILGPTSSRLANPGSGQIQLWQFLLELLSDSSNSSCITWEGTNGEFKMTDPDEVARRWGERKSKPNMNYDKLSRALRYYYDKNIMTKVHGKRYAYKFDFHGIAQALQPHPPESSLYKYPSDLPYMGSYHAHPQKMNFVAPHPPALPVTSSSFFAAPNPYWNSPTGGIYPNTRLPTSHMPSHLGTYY
# How it was run: as §1
# [5] = target: ELF1 (Homo sapiens, UniProt P32519 1-619); details: protein: recombinant; tags: N-terminal GST; dsDNA, one strand shown
# How it was run: as §1
# [6] = target: T5, EHF (Homo sapiens, UniProt Q9NZC4 1-300); details: protein: recombinant; tags: N-terminal GST; dsDNA, one strand shown
# T5 sequence: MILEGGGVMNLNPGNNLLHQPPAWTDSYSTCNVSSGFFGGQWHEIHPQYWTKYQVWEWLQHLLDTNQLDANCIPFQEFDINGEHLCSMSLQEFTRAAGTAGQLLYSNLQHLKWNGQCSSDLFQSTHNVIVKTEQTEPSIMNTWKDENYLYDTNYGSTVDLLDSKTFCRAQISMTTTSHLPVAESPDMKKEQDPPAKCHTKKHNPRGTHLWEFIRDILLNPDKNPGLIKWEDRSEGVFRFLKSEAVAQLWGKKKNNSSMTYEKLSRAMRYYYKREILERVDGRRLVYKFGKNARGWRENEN
# How it was run: as §1
# [7] = target: SPI1 (Homo sapiens, UniProt P17947 1-270); details: protein: recombinant; tags: N-terminal GST; dsDNA, one strand shown
# How it was run: as §1
# [8] = target: SPIB (Homo sapiens, UniProt Q01892 1-262); details: protein: recombinant; tags: N-terminal GST; dsDNA, one strand shown
# How it was run: as §1
# [9] = target: T6, ELK3 (Homo sapiens, UniProt P41970 1-407); details: protein: recombinant; tags: N-terminal GST; dsDNA, one strand shown
# T6 sequence: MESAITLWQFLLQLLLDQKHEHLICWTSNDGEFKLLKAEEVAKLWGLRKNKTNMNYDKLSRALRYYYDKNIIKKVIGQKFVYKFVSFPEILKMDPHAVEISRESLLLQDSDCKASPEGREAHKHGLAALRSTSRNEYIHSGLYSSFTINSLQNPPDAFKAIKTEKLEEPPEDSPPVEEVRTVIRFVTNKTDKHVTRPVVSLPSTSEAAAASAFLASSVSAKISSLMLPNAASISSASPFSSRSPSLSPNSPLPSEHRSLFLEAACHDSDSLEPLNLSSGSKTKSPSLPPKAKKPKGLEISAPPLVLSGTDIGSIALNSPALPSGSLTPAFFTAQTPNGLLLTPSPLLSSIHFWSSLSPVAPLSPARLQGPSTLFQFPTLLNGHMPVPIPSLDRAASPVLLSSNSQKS
# How it was run: as §1
# [10] = target: T7, FEV (Homo sapiens, UniProt Q99581 1-238); details: protein: recombinant; tags: N-terminal GST; dsDNA, one strand shown
# T7 sequence: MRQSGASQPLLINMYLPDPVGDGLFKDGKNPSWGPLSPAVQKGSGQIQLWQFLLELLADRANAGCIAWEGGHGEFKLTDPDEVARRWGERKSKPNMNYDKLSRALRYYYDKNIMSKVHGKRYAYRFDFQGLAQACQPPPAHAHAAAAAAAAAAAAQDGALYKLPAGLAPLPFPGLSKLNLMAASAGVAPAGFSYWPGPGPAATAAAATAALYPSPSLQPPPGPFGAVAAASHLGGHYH
# How it was run: as §1
# [11] = target: ETV5 (Homo sapiens, UniProt P41161 1-510); details: protein: recombinant; tags: N-terminal GST; dsDNA, one strand shown
# How it was run: as §1
# [12] = target: HSF1 (Homo sapiens, UniProt Q00613 1-529); details: protein: recombinant; tags: N-terminal GST; chain copies: 3; dsDNA, one strand shown
# How it was run: as §1
# [13] = target: T8, SPIC (Homo sapiens, UniProt Q8N5J4 1-248); details: protein: recombinant; tags: N-terminal GST; dsDNA, one strand shown
# T8 sequence: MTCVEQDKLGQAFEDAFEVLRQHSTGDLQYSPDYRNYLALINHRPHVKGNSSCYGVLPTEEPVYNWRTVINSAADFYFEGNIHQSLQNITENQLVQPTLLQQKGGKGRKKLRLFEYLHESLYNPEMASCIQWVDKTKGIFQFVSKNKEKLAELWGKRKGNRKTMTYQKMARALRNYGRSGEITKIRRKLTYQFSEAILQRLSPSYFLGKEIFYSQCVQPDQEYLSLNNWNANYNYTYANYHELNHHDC
# How it was run: as §1
# [14] = target: ELF4 (Homo sapiens, UniProt Q99607 1-663); details: protein: recombinant; tags: N-terminal GST; dsDNA, one strand shown
# How it was run: as §1
# [15] = target: T9, ELK4 (Homo sapiens, UniProt P28324-2 1-405); details: protein: recombinant; tags: N-terminal GST; dsDNA, one strand shown
# T9 sequence: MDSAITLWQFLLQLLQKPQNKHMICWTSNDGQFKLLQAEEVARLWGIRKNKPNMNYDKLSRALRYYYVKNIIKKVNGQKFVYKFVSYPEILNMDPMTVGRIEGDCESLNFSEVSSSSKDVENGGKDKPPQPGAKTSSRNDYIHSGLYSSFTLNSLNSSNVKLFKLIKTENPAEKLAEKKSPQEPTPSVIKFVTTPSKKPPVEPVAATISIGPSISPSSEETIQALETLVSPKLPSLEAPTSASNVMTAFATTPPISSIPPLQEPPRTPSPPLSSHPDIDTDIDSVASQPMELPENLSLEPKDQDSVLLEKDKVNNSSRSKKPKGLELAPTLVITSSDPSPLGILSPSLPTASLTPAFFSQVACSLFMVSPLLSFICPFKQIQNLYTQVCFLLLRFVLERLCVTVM
# How it was run: as §1
# [16] = target: T10, ETV2 (Homo sapiens, UniProt O00321 1-342); details: protein: recombinant; tags: N-terminal GST; dsDNA, one strand shown
# T10 sequence: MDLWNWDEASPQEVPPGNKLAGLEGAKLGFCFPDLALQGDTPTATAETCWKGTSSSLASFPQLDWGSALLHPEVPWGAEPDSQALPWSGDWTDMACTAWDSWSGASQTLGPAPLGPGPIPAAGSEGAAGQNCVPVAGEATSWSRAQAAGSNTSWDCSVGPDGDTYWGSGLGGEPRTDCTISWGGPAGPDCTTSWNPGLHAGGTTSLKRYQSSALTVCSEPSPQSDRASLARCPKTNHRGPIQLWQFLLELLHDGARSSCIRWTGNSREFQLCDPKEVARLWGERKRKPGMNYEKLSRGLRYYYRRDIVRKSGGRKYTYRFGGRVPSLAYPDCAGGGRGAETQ
# How it was run: as §1
# [17] = target: T11, ELF3 (Homo sapiens, UniProt P78545 1-371); details: protein: recombinant; tags: N-terminal GST; dsDNA, one strand shown
# T11 sequence: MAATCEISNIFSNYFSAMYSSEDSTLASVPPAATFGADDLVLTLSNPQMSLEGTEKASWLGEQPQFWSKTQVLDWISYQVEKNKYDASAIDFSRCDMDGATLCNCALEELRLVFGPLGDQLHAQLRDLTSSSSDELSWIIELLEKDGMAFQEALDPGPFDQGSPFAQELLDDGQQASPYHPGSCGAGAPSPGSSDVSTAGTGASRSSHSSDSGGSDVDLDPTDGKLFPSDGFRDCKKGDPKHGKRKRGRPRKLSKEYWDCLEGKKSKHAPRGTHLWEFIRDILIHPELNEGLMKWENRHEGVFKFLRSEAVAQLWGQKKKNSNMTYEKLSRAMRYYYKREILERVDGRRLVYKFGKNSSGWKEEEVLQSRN
# How it was run: as §1
# [18] = target: CRX (Homo sapiens, UniProt O43186 1-299); details: protein: recombinant; tags: N-terminal GST; dsDNA, one strand shown
# How it was run: as §1
# [19] = target: ETV1 (Homo sapiens, UniProt P50549 1-477); details: protein: recombinant; tags: N-terminal GST; dsDNA, one strand shown
# How it was run: as §1
# Sequence of ETV1 (P50549 whole entry): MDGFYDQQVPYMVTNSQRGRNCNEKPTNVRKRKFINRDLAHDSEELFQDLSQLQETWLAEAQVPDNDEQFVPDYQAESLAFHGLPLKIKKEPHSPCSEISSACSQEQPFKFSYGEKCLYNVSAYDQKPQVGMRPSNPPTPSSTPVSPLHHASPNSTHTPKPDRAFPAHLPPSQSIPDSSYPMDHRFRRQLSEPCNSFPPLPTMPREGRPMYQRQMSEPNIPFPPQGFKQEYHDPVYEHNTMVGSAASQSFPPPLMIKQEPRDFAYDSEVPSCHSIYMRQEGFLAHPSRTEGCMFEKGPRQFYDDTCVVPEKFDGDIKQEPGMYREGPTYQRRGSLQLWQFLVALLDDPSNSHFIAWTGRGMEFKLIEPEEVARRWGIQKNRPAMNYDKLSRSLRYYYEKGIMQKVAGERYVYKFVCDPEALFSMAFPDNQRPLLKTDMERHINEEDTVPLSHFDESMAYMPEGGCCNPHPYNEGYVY
# Sequence of ELF1 (P32519 whole entry): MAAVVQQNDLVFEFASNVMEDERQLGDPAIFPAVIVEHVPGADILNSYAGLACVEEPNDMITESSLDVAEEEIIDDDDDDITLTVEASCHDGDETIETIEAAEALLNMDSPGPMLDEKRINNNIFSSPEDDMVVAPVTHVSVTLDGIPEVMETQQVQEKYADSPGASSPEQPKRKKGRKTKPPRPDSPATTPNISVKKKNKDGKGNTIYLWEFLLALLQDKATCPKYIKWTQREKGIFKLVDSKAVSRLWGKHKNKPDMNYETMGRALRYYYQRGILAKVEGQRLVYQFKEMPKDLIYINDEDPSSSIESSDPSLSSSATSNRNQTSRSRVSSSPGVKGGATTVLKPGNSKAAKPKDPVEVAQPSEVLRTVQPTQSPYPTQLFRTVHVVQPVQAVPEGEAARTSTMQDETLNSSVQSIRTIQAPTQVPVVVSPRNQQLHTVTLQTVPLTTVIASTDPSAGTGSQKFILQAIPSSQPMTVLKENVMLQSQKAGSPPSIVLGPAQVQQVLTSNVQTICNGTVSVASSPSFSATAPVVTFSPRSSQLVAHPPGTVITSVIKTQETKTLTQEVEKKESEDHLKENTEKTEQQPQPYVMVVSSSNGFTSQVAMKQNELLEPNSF
# Sequence of ELF4 (Q99607 whole entry): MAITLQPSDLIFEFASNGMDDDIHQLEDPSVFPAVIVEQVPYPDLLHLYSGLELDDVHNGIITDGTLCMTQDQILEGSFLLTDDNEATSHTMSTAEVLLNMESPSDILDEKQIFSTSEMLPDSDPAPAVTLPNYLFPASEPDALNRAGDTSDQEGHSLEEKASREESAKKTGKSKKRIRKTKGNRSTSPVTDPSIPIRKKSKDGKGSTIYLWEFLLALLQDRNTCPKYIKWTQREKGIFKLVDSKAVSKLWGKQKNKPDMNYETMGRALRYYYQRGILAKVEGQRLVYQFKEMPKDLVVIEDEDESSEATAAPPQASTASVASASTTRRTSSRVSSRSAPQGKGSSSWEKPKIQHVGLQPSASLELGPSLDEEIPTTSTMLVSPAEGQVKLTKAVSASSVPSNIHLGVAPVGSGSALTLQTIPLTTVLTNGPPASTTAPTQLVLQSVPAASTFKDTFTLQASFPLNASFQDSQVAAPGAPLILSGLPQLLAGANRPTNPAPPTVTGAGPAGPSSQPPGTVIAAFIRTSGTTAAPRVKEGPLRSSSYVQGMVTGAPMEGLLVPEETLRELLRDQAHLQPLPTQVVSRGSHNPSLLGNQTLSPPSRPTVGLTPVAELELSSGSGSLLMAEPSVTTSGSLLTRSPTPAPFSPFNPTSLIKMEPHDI
# Sequence of HSF1 (Q00613 whole entry): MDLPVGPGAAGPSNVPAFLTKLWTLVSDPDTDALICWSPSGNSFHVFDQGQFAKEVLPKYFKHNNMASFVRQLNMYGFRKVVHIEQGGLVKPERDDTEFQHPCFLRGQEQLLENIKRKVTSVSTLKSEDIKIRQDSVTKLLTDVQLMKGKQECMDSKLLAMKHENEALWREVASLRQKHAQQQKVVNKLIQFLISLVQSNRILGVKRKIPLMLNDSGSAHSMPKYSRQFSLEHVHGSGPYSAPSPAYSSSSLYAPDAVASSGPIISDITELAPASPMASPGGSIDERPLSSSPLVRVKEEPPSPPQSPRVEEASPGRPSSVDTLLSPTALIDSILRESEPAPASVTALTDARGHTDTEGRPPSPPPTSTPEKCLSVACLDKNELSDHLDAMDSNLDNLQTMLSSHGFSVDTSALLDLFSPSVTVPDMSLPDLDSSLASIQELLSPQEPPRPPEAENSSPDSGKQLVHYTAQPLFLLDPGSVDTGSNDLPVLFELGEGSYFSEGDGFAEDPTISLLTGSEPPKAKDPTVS
# Sequence of SPIB (Q01892 whole entry): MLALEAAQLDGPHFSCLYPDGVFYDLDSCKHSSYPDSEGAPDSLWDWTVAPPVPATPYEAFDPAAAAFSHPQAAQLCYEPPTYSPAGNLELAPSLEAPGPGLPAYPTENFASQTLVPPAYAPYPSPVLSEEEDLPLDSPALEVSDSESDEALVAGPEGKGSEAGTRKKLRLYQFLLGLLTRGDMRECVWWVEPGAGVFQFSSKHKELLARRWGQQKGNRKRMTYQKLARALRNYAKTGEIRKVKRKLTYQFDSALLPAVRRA
# Sequence of ETV5 (P41161 whole entry): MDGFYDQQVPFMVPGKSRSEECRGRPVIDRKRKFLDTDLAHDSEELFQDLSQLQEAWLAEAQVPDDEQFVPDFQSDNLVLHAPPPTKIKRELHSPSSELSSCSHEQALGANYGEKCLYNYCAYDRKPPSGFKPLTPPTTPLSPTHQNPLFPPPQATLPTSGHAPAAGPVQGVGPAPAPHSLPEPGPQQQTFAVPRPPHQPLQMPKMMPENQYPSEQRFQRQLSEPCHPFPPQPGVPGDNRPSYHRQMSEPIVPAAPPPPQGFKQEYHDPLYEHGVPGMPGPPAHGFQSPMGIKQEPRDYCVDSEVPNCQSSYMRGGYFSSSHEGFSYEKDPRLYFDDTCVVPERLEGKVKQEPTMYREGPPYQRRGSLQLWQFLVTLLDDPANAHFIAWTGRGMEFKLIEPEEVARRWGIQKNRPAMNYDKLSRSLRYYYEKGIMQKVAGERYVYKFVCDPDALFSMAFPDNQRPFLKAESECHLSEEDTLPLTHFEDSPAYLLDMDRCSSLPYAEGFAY
# Sequence of CRX (O43186 whole entry): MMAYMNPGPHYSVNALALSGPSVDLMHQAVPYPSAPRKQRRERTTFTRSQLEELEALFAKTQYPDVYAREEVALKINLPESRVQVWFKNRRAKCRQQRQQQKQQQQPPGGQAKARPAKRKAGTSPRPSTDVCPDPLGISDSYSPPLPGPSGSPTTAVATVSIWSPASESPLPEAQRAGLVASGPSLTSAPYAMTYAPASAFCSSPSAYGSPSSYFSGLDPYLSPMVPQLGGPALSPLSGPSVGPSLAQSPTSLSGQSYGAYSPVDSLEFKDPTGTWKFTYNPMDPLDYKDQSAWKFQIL
sequence,measurement,setting,value
TCGTTT,binding signal,[1],"1.13 fold enrichment (6-mer frequency, TF over GST control)"
same,binding signal,[2],"1.21 fold enrichment (6-mer frequency, TF over GST control)"
same,binding signal,[3],"1.28 fold enrichment (6-mer frequency, TF over GST control)"
same,binding signal,[4],"1.15 fold enrichment (6-mer frequency, TF over GST control)"
same,binding signal,[5],"1.15 fold enrichment (6-mer frequency, TF over GST control)"
same,binding signal,[6],"1.22 fold enrichment (6-mer frequency, TF over GST control)"
same,binding signal,[7],"1.2 fold enrichment (6-mer frequency, TF over GST control)"
same,binding signal,[8],"1.18 fold enrichment (6-mer frequency, TF over GST control)"
same,binding signal,[9],"1.05 fold enrichment (6-mer frequency, TF over GST control)"
same,binding signal,[10],"1.14 fold enrichment (6-mer frequency, TF over GST control)"
same,binding signal,[11],"1.09 fold enrichment (6-mer frequency, TF over GST control)"
same,binding signal,[12],"1.02 fold enrichment (6-mer frequency, TF over GST control)"
same,binding signal,[13],"1.15 fold enrichment (6-mer frequency, TF over GST control)"
same,binding signal,[14],"1.17 fold enrichment (6-mer frequency, TF over GST control)"
same,binding signal,[15],"1.24 fold enrichment (6-mer frequency, TF over GST control)"
same,binding signal,[16],"1.3 fold enrichment (6-mer frequency, TF over GST control)"
same,binding signal,[17],"1.27 fold enrichment (6-mer frequency, TF over GST control)"
same,binding signal,[18],"1.08 fold enrichment (6-mer frequency, TF over GST control)"
same,binding signal,[19],"1.18 fold enrichment (6-mer frequency, TF over GST control)"
